# Test results reported in PubChem BioAssay AID1159580 (chemical genetic matrix, 2015).
# Values joined by “and” are separate entries in the source; they are usually repeats but may differ in a detail not shown here. Equal entries are not always repeated. Screen size: about 5,500 compounds; about 2,000 (36%) were called active. Roughly 18% stayed inconclusive and do not appear here. No stated cut-off is given here; in the data, active means normalized growth mostly below about 0.91 (no sharp cut-off); inconclusive means no clear call, values can overlap the other calls; inactive means mostly above about 0.92. Some of the results follow. The source holds several records for some structures; these can differ, active in one and inactive in another.
# Assay: chemical genetic growth profiling, strain panel (AID 1159580);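 further: tested at 20 µM; growth read once vehicle control cultures reached saturation at 30 °C; 1 = growth at the plate median or of vehicle wells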
# Conditions: growth OD
compound,measurement,setting,value
Cc1nc2sccn2c(=O)c1CCN1CCC(=C(c2ccc(F)cc2)c2ccc(F)cc2)CC1,normalized growth,"S. cerevisiae deletion strains, locus YAL013W, strain DEP1, stronger effect = lower value",0.65 (active) and 1.01 (inactive)
same,normalized growth,"S. cerevisiae deletion strains, locus YAL040C, strain CLN3, stronger effect = lower value",1 (inactive)
same,normalized growth,"S. cerevisiae deletion strains, locus YBR021W, strain FUR4, stronger effect = lower value",0.338 (active)
same,normalized growth,"S. cerevisiae deletion strains, locus YBR229C, strain ROT2, stronger effect = lower value",0.992 (inactive)
same,normalized growth,"S. cerevisiae deletion strains, locus YCL029C, strain bik1, stronger effect = lower value",0.885 (active)
same,normalized growth,"S. cerevisiae deletion strains, locus YCL061C, strain MRC1 (second series), stronger effect = lower value",1 (inactive)
same,normalized growth,"S. cerevisiae deletion strains, locus YDL035C, strain GPR1, stronger effect = lower value",0.536 (active)
same,normalized growth,"S. cerevisiae deletion strains, locus YDL074C, strain BRE1, stronger effect = lower value",0.395 (active)
same,normalized growth,"S. cerevisiae deletion strains, locus YDL101C, strain DUN1, stronger effect = lower value",0.758 (active)
same,normalized growth,"S. cerevisiae deletion strains, locus YDL134C, strain PPH21, stronger effect = lower value",0.404 (active)
same,normalized growth,"S. cerevisiae deletion strains, locus YDL185W, strain tfp1, stronger effect = lower value",1.01 (inactive)
same,normalized growth,"S. cerevisiae deletion strains, locus YDL192W, strain arf1, stronger effect = lower value",0.844 (active)
same,normalized growth,"S. cerevisiae deletion strains, locus YDR101C, strain arx1, stronger effect = lower value",0.945 (inactive)
same,normalized growth,"S. cerevisiae deletion strains, locus YDR150W, strain NUM1, stronger effect = lower value",0.802 (active) and 0.999 (inactive)
same,normalized growth,"S. cerevisiae deletion strains, locus YDR162C, strain NBP2, stronger effect = lower value",0.0773 (active)
same,normalized growth,"S. cerevisiae deletion strains, locus YDR318W, strain mcm21, stronger effect = lower value",0.865 (active)
same,normalized growth,"S. cerevisiae deletion strains, locus YDR363W, strain ESC2, stronger effect = lower value",1.01 (inactive)
same,normalized growth,"S. cerevisiae deletion strains, locus YDR388W, stronger effect = lower value",0.222 (active)
same,normalized growth,"S. cerevisiae deletion strains, locus YDR502C, strain sam2, stronger effect = lower value",0.832 (active)
same,normalized growth,"S. cerevisiae deletion strains, locus YEL061C, strain CIN8, stronger effect = lower value",0.672 (active)
same,normalized growth,"S. cerevisiae deletion strains, locus YER002W, strain NOP16, stronger effect = lower value",1.21 [resistant] (active)
same,normalized growth,"S. cerevisiae deletion strains, locus YER110C, stronger effect = lower value",1 (inactive)
same,normalized growth,"S. cerevisiae deletion strains, locus YER155C, strain BEM2, stronger effect = lower value",0.897 (active)
same,normalized growth,"S. cerevisiae deletion strains, locus YER167W, strain BCK2, stronger effect = lower value",0.692 (active)
same,normalized growth,"S. cerevisiae deletion strains, locus YGL078C, strain dbp3, stronger effect = lower value",1 (inactive)
same,normalized growth,"S. cerevisiae deletion strains, locus YGL086W, strain mad1, stronger effect = lower value",0.808 (active)
same,normalized growth,"S. cerevisiae deletion strains, locus YGL248W, strain PDE1, stronger effect = lower value",0.511 (active)
same,normalized growth,"S. cerevisiae deletion strains, locus YGR078C, strain PAC10, stronger effect = lower value",0.695 (active)
same,normalized growth,"S. cerevisiae deletion strains, locus YGR135W, strain pre9, stronger effect = lower value",0.683 (active)
same,normalized growth,"S. cerevisiae deletion strains, locus YGR229C, strain SMI1, stronger effect = lower value",0.132 (active) and 0.945 (inactive)
same,normalized growth,"S. cerevisiae deletion strains, locus YGR252W, strain gcn5, stronger effect = lower value",0.487 (active)
same,normalized growth,"S. cerevisiae deletion strains, locus YHR030C, strain SLT2, stronger effect = lower value",0.65 (active) and 0.981 (inactive)
same,normalized growth,"S. cerevisiae deletion strains, locus YHR079C, strain IRE1 (second series), stronger effect = lower value",0.902 (active)
same,normalized growth,"S. cerevisiae deletion strains, locus YHR079C, strain IRE1, stronger effect = lower value",0.959 (inactive)
same,normalized growth,"S. cerevisiae deletion strains, locus YHR094C, strain hxt1, stronger effect = lower value",1 (inactive)
same,normalized growth,"S. cerevisiae deletion strains, locus YHR200W, strain rpn10, stronger effect = lower value",0.914 (active)
same,normalized growth,"S. cerevisiae deletion strains, locus YIL066C, strain RNR3, stronger effect = lower value",0.571 (active)
same,normalized growth,"S. cerevisiae deletion strains, locus YIL073C, strain SPO22, stronger effect = lower value",0.279 (active)
same,normalized growth,"S. cerevisiae deletion strains, locus YIL125W, strain kgd1, stronger effect = lower value",1 (inactive)
same,normalized growth,"S. cerevisiae deletion strains, locus YIR030C, strain dcg1, stronger effect = lower value",0.917 (active)
same,normalized growth,"S. cerevisiae deletion strains, locus YJL095W, strain BCK1, stronger effect = lower value",0.354 (active) and 0.987 (inactive)
same,normalized growth,"S. cerevisiae deletion strains, locus YJL134W, strain LCB3, stronger effect = lower value",1.01 (inactive)
same,normalized growth,"S. cerevisiae deletion strains, locus YJL168C, strain set2, stronger effect = lower value",0.998 (inactive)
same,normalized growth,"S. cerevisiae deletion strains, locus YJL187C, strain SWE1 (second series), stronger effect = lower value",0.547 (active)
same,normalized growth,"S. cerevisiae deletion strains, locus YJR043C, strain POL32, stronger effect = lower value",0.69 (active)
same,normalized growth,"S. cerevisiae deletion strains, locus YJR066W, strain TOR1, stronger effect = lower value",0.965 (inactive)
same,normalized growth,"S. cerevisiae deletion strains, locus YJR075W, strain HOC1, stronger effect = lower value",0.36 (active) and 0.998 (inactive)
same,normalized growth,"S. cerevisiae deletion strains, locus YKL009W, strain mrt4, stronger effect = lower value",0.967 (inactive)
same,normalized growth,"S. cerevisiae deletion strains, locus YKL068W, stronger effect = lower value",0.999 (inactive)
same,normalized growth,"S. cerevisiae deletion strains, locus YKL085W, strain MDH1 (second series), stronger effect = lower value",0.992 (inactive)
same,normalized growth,"S. cerevisiae deletion strains, locus YKL085W, strain MDH1, stronger effect = lower value",0.992 (inactive)
same,normalized growth,"S. cerevisiae deletion strains, locus YKL190W, strain CNB1, stronger effect = lower value",0.604 (active)
same,normalized growth,"S. cerevisiae deletion strains, locus YKR001C, strain vps1, stronger effect = lower value",0.139 (active)
same,normalized growth,"S. cerevisiae deletion strains, locus YLR039C, strain RIC1, stronger effect = lower value",0.303 (active)
same,normalized growth,"S. cerevisiae deletion strains, locus YLR058C, strain SHM2, stronger effect = lower value",0.613 (active)
same,normalized growth,"S. cerevisiae deletion strains, locus YLR102C, strain apc9, stronger effect = lower value",0.999 (inactive)
same,normalized growth,"S. cerevisiae deletion strains, locus YLR113W, strain HOG1, stronger effect = lower value",0.979 (inactive)
same,normalized growth,"S. cerevisiae deletion strains, locus YLR262C, strain YPT6, stronger effect = lower value",0.289 (active)
same,normalized growth,"S. cerevisiae deletion strains, locus YLR268W, strain sec22, stronger effect = lower value",0.624 (active)
same,normalized growth,"S. cerevisiae deletion strains, locus YLR330W, strain CHS5, stronger effect = lower value",0.833 (active)
same,normalized growth,"S. cerevisiae deletion strains, locus YLR342W, strain FKS1 (second series), stronger effect = lower value",0.56 (active)
same,normalized growth,"S. cerevisiae deletion strains, locus YLR371W, strain rom2, stronger effect = lower value",0.978 (inactive)
same,normalized growth,"S. cerevisiae deletion strains, locus YLR418C, strain cdc73, stronger effect = lower value",0.451 (active)
same,normalized growth,"S. cerevisiae deletion strains, locus YML016C, strain PPZ1, stronger effect = lower value",0.65 (active)
same,normalized growth,"S. cerevisiae deletion strains, locus YML032C, strain rad52, stronger effect = lower value",0.825 (active)
same,normalized growth,"S. cerevisiae deletion strains, locus YML124C, strain tub3, stronger effect = lower value",1 (inactive)
same,normalized growth,"S. cerevisiae deletion strains, locus YMR078C, strain ctf18, stronger effect = lower value",1 (inactive)
same,normalized growth,"S. cerevisiae deletion strains, locus YMR223W, strain ubp8, stronger effect = lower value",0.816 (active)
same,normalized growth,"S. cerevisiae deletion strains, locus YMR263W, strain SAP30, stronger effect = lower value",0.733 (active) and 1 (inactive)
same,normalized growth,"S. cerevisiae deletion strains, locus YMR307W, strain GAS1, stronger effect = lower value",0.206 (active) and 1.03 (inactive)
same,normalized growth,"S. cerevisiae deletion strains, locus YNL067W, strain RPL9B, stronger effect = lower value",0.72 (active)
same,normalized growth,"S. cerevisiae deletion strains, locus YNL128W, strain TEP1, stronger effect = lower value",0.637 (active) and 1.1 (inactive)
same,normalized growth,"S. cerevisiae deletion strains, locus YNL153C, strain GIM3, stronger effect = lower value",0.732 (active) and 0.816 (inactive)
same,normalized growth,"S. cerevisiae deletion strains, locus YNL175C, strain NOP13, stronger effect = lower value",1.28 [resistant] (active)
same,normalized growth,"S. cerevisiae deletion strains, locus YNL183C, strain NPR1, stronger effect = lower value",0.935 (inactive)
same,normalized growth,"S. cerevisiae deletion strains, locus YNL197C, strain WHI3, stronger effect = lower value",1.19 [resistant] (active)
same,normalized growth,"S. cerevisiae deletion strains, locus YNL233W, strain BNI4, stronger effect = lower value",0.573 (active)
same,normalized growth,"S. cerevisiae deletion strains, locus YNL250W, strain rad50, stronger effect = lower value",0.988 (inactive)
same,normalized growth,"S. cerevisiae deletion strains, locus YNL271C, strain bni1, stronger effect = lower value",0.992 (inactive)
same,normalized growth,"S. cerevisiae deletion strains, locus YNL298W, strain CLA4, stronger effect = lower value",0.999 (inactive)
same,normalized growth,"S. cerevisiae deletion strains, locus YNL307C, strain MCK1, stronger effect = lower value",0.863 (active)
same,normalized growth,"S. cerevisiae deletion strains, locus YNL322C, strain KRE1, stronger effect = lower value",0.67 (active)
same,normalized growth,"S. cerevisiae deletion strains, locus YNR052C, strain pop2, stronger effect = lower value",0.773 (active)
same,normalized growth,"S. cerevisiae deletion strains, locus YOL006C, strain TOP1, stronger effect = lower value",0.138 (active)
same,normalized growth,"S. cerevisiae deletion strains, locus YOL012C, strain htz1",0.498 (inactive)
same,normalized growth,"S. cerevisiae deletion strains, locus YOL147C, strain pex11, stronger effect = lower value",0.984 (inactive)
same,normalized growth,"S. cerevisiae deletion strains, locus YOR061W, strain CKA2, stronger effect = lower value",0.646 (active)
same,normalized growth,"S. cerevisiae deletion strains, locus YOR069W, strain VPS5, stronger effect = lower value",0.861 (active)
same,normalized growth,"S. cerevisiae deletion strains, locus YOR083W, strain WHI5 (second series), stronger effect = lower value",0.985 (inactive)
same,normalized growth,"S. cerevisiae deletion strains, locus YOR136W, strain idh2, stronger effect = lower value",0.94 (inactive)
same,normalized growth,"S. cerevisiae deletion strains, locus YOR144C, strain elg1, stronger effect = lower value",1.01 (inactive)
same,normalized growth,"S. cerevisiae deletion strains, locus YOR184W, strain ser1, stronger effect = lower value",0.729 (active)
same,normalized growth,"S. cerevisiae deletion strains, locus YOR231W, strain MKK1, stronger effect = lower value",0.999 (inactive)
same,normalized growth,"S. cerevisiae deletion strains, locus YOR316C, strain cot1, stronger effect = lower value",0.996 (inactive)
same,normalized growth,"S. cerevisiae deletion strains, locus YPL055C, strain LGE1, stronger effect = lower value",0.268 (active)
same,normalized growth,"S. cerevisiae deletion strains, locus YPL256C, strain CLN2, stronger effect = lower value",0.962 (inactive)
same,normalized growth,"S. cerevisiae deletion strains, locus YPR119W, strain clb2, stronger effect = lower value",1.01 (inactive)
same,normalized growth,"S. cerevisiae deletion strains, locus YPR141C, strain kar3, stronger effect = lower value",0.997 (inactive)
same,normalized growth,"S. cerevisiae deletion strains, locus YPR163C, strain tif3, stronger effect = lower value",0.722 (active)
same,normalized growth,"S. cerevisiae deletion strains, locus YPR167C, strain met16, stronger effect = lower value",0.906 (active)
same,normalized growth,"S. cerevisiae deletion strains, strain wtn01, stronger effect = lower value",0.776 (active)
same,normalized growth,"S. cerevisiae strains, strain wild type, stronger effect = lower value",0.592 (active)
